Results taken from PubChem BioAssay (NCATS).
Several values for one entry are separate records, joined by “and”; a condition that tells them apart may be missing. Identical values can stand only once. Records with an inconclusive call do not appear. Activity calls are given as the source filed them. Calls come from the whole dose curve; as a rule, active = well fitted curve in the direction sought with a large enough effect; inconclusive = small, poorly fitted or top-dose-only effect, or another doubt; inactive = no such curve, though single readings can be large; an effect the other way counts as inactive or inconclusive.

Assays:
[1] = P-glycoprotein substrates identified in KB-8-5-11 adenocarcinoma cell line, qHTS therapeutic library screen (AID 1346987); note: nearly all actives have a fitted effect of over 65% in size; note: potency is the fitted concentration of half-maximal effect; for activity change, negative = cytotoxicity: % is set by controls: 0 for no effect and ±100 for the full control effect
Summary of the method: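 Human cervical adenocarcinoma KB-8-5-11 cells, selected in colchicine to over-express P-gp and assayed without it, were exposed for 72 h to titrated compounds. An ATP-based luminescent viability signal gave AC50.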

[2] = test system: Zika virus NS2B-NS3 protease (linked construct); test: Primary screen NINDS Rhodamine qHTS for Zika virus inhibitors (AID 1347160); note: % is set by controls: 0 for no effect and ±100 for the full control effect; nearly all actives have a fitted effect of over 55% in size
Summary of the method: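 Single-chain NS2B-NS3 protease, 25 nM, pH 8.0; compounds preincubated 15 min. Activity: Rhodamine110 release from 1.5 microM substrate over 15 min, room temperature, data fitted to 4-parameter Hill.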

[3] = biological target: Calcium and integrin-binding protein 1 (Homo sapiens) (UniProt Q99828); test: Primary qHTS for Identification of Calcium Integrin Binding Protein 1 (CIB1) Competitor (AID 1508620);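 note: GST tagged CIB1 binding a fluorescein labelled alphaIIb integrin peptide tracer; top concentration of the series differs between compounds; % is set by controls: 0 for no effect and ±100 for the full control effect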
Chain of Calcium and integrin-binding protein 1 (Homo sapiens) (Q99828 whole entry, looked up): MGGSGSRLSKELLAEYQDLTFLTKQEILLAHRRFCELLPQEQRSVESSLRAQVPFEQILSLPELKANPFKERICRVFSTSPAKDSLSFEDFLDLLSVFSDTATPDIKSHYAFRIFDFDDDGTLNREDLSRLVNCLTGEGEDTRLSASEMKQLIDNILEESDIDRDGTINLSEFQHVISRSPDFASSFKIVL
Summary of the method: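 Fluorescence polarization competition: CIB1-GST (1 uM final) preincubated with compound 15 min at room temperature, then FITC-labeled alphaIIb peptide (100 nM final) added for another 15 min. Polarization read at Ex 480/Em 540.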

[4] = Primary qHTS for inhibitors of nuclear receptor binding SET domain protein 2 (NSD2) in an isogenic RCH-ACV NSD2 p.E1099K mutant (9B) (AID 1645876); note: nearly all actives have a fitted effect of over 70% in size; note: potency is the fitted concentration of half-maximal effect
[5] = biological target: Phospholipid hydroperoxide glutathione peroxidase GPX4 (Homo sapiens) (UniProt P36969); test: Primary qHTS Assay for Inhibitors of Recombinant Selenoprotein Glutathione Peroxidase 4 (GPX4) (AID 1845192); note: nearly all actives have a fitted effect of over 65% in size; for activity change, negative = inhibition: % is set by controls: 0 for no effect and ±100 for the full control effect
Chain of Phospholipid hydroperoxide glutathione peroxidase GPX4 (Homo sapiens) (P36969 whole entry, looked up): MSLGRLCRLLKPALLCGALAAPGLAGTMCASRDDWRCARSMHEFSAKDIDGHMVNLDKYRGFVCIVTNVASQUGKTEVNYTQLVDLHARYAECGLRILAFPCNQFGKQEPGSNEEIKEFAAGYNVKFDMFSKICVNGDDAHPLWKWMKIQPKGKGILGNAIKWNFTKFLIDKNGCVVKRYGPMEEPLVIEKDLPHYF
Summary of the method: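 qHTS, GR-coupled: GPX4 200 nM + cpd 30 min RT → GSH 1 mM, NADPH 0.5 mM, GR 100 nM → CHP 0.5 mM start; fluor 340/450 at t0 and t15 min; no-enzyme wells as control.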

[6] = biological target: Luciferin 4-monooxygenase (Photinus pyralis) (UniProt P08659); test: Primary firefly luciferase (FLuc) qHTS assay for identification of artifact compounds. (AID 1845220); settings: outcome: dose series up to 54.1 µM unless noted; note: nearly all actives have a fitted effect of over 60% in size;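 for activity change, negative = inhibition: plate controls were DMSO vehicle for no effect and no enzyme for full effect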
Summary of the method: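 In this counter-screen for luciferase artifacts, test compounds met substrate (10 uM each luciferin and ATP) before 10 nM enzyme started the reaction. Light output was measured 5 min later.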

[7] = test system: Nanoluciferase (engineered Oplophorus gracilirostris luciferase); test: Primary Nanoluciferase (NLuc) qHTS assay for identification of artifact compounds. (AID 1845222);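 note: NLuc secreted into diluted conditioned medium of S16 cells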
Summary of the method: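 Using secreted nanoluciferase in S16 culture medium (0.22 um filtered, 1:55 dilution), compounds were preincubated 15 min at RT. Signal was generated with Nano-Glo reagent (1:100) over 5 min.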

[8] = test system: CRL-7250; test: Cytotoxic Profiling of Annotated Libraries Using Quantitative High-Throughput Screening (AID 1296008); settings: Five cell lines viability, CellTiter-Glo ATP luminescence, 48-72 h; max response: active compounds read low; note: nearly all actives have a fitted effect of over 60% in size; note: potency is the fitted concentration of half-maximal effect; for max response: % is set by controls: 0 for no effect and ±100 for the full control effect
Summary of the method: (§1)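 Compounds were pin-transferred onto cells and incubated 48 or 72 hr at 37 degree Celsius, 95% humidity. CellTiter-Glo was added, plates sat 10 min at room temperature, then ATP-coupled luminescence was imaged as the viability read-out.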

[9] = test system: HEK293; test: as above; settings: Five cell lines viability, CellTiter-Glo ATP luminescence, 48-72 h; max response: active compounds read low
Summary of the method: as §1

[10] = test system: HaCat; test: as above; settings: Five cell lines viability, CellTiter-Glo ATP luminescence, 48-72 h; max response: active compounds read low
Summary of the method: as §1

[11] = test system: NIH3T3; test: as above; settings: Five cell lines viability, CellTiter-Glo ATP luminescence, 48-72 h; max response: active compounds read low
Summary of the method: as §1

[12] = test system: C33A; test: Primary qHTS to identify gynecologic anti-cancer compounds using libraries of approved drugs and bioactive compounds (AID 1345084); settings: Gynecologic cancer cell panel viability, ATPlite luminescence, 48 h; series mostly up to 57.5 µM; note: nearly all actives have a fitted effect of over 55% in size; note: potency is the fitted concentration of half-maximal effect
Summary of the method: (§2)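 Cells, 1,000 per well, were allowed to settle for 16 h at 37 C before compound addition. Five concentrations were tested for 48 h, and viability was read by ATPlite luminescence after 15 min at room temperature.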

[13] = test system: CASKI; test: as above; settings: Gynecologic cancer cell panel viability, ATPlite luminescence, 48 h; series mostly up to 57.5 µM
Summary of the method: as §2

[14] = test system: Es-2; test: as above; settings: Gynecologic cancer cell panel viability, ATPlite luminescence, 48 h; series mostly up to 57.5 µM
Summary of the method: as §2

[15] = test system: Hek293T; test: as above; settings: Gynecologic cancer cell panel viability, ATPlite luminescence, 48 h, control line for the selectivity index; series mostly up to 57.5 µM
Summary of the method: as §2

[16] = test system: OV90; test: as above; settings: Gynecologic cancer cell panel viability, ATPlite luminescence, 48 h; series mostly up to 57.5 µM
Summary of the method: as §2

[17] = test system: Tov-21-G; test: as above; settings: Gynecologic cancer cell panel viability, ATPlite luminescence, 48 h; series mostly up to 57.5 µM
Summary of the method: as §2

[18] = test system: Tov112D; test: as above; settings: Gynecologic cancer cell panel viability, ATPlite luminescence, 48 h; series mostly up to 57.5 µM
Summary of the method: as §2

[19] = Primary redox qHTS assay for identification of artifact compounds. (AID 1845223);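 note: 0% = DMSO and 100% = reference compound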
Summary of the method: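 Redox-cycling detection via DTT (250 uM final) oxidation coupled to Amplex Red (25 uM)/HRP (250 mU/mL) in HBSS. 15 min preincubation plus 30 min after DTT, room temperature. Ex/Em 525/598 nm; 4-parameter Hill fit against DMSO and 10 uM DA3003.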

[20] = test system: PA-1; test: Primary qHTS to identify gynecologic anti-cancer compounds using libraries of approved drugs and bioactive compounds (AID 1345084); settings: Gynecologic cancer cell panel viability, ATPlite luminescence, 48 h; series mostly up to 57.5 µM; note: nearly all actives have a fitted effect of over 55% in size; note: potency is the fitted concentration of half-maximal effect
Summary of the method: as §2

CC1CCCC(=O)CCC/C=C/c2cc(O)cc(O)c2C(=O)O1 (stereo not drawn)
inactive: Potency [1] | Potency [2] | Potency [3] | Potency [4] | Potency [5] | outcome [6] | Potency [7] | max response [8] 3.12% | max response [9] -3.13% | max response [10] 2.86% | max response [11] -2.03% | Potency [12] | Potency [13] | Potency [14] | Potency [15] | Potency [16] | Potency [17] | Potency [18]

CC1=CC2OC3[C@H](O)C[C@@](C)([C@]34CO4)[C@@]2(CO)[C@H](O)C1=O (stereo partly drawn)
active: Potency [1] 1460 nM | Potency [4] 1630 nM | Potency [8] 3260 nM | Potency [9] 1640 nM | Potency [10] 14600 nM | Potency [11] 1300 nM | Potency [14] 10000 nM | Potency [17] 14100 nM
inactive: Potency [2] | Potency [3] | Potency [5] | outcome [6] | Potency [7] | Potency [19]

CO[C@H]1[C@H](O)[C@H](O[C@H]2CC[C@]3(C=O)C4CC[C@]5(C)[C@H](C6=CC(=O)OC6)CC[C@]5(O)C4CC[C@@H]3C2)O[C@@H](C)[C@@H]1O (stereo partly drawn)
inactive: Potency [2] | Potency [3] | Potency [7] | max response [11] -5%
active: Potency [1] 25.2 nM | Potency [4] 15.9 nM | Potency [8] 28.2 nM | Potency [9] 50.2 nM | Potency [10] 126 nM | Potency [12] 89.1 nM | Potency [13] 224 nM | Potency [14] 100 nM | Potency [15] 126 nM | Potency [16] 282 nM | Potency [17] 31.6 nM

C[C@H]1O[C@@H](O[C@H]2CC[C@]3(CO)C4CC[C@]5(C)[C@@H](C6=CC(=O)OC6)CC[C@]5(O)[C@@H]4CC[C@H]3C2)[C@H](O)[C@H](O)[C@@H]1O[C@@H]1O[C@H](CO)[C@@H](O)[C@H](O)[C@H]1O (stereo partly drawn)
inactive: Potency [3] | outcome [6] | Potency [7] | Potency [19] | max response [11] -2.67%
active: Potency [1] 862 nM | Potency [4] 608 nM | Potency [8] 1220 nM | Potency [9] 1530 nM | Potency [10] 5440 nM | Potency [12] 1120 nM | Potency [13] 6310 nM | Potency [14] 3550 nM | Potency [15] 3160 nM | Potency [20] 3160 nM | Potency [17] 2820 nM | Potency [18] 1120 nM

CO[C@H]1[C@@H](O)[C@@H](C)O[C@@H](O[C@@H]2C=C3C(OC(C)=O)CC4(O)C(CC[C@]5(C)[C@@H](C6=CC(=O)OC6)CC[C@]45O)[C@@]3(C)CC2)[C@@H]1O (stereo partly drawn)
inactive: Potency [2] | Potency [5] | outcome [6] inactive [at 25.7 µM] | Potency [7] | Potency [19] | max response [11] -11.7%
active: Potency [1] 193 nM | Potency [4] 48.3 nM | Potency [8] 137 nM | Potency [9] 86.2 nM | Potency [10] 2430 nM | Potency [12] 178 nM | Potency [13] 2820 nM | Potency [14] 447 nM | Potency [15] 251 nM | Potency [16] 2510 nM | Potency [20] 316 nM | Potency [17] 282 nM | Potency [18] 100 nM

C=CCN1CCC2(C)c3cc(O)ccc3C[C@H]1[C@H]2C
inactive: Potency [1] | Potency [2] | Potency [3] | Potency [4] | outcome [6] | Potency [7] | Potency [19] | max response [8] -1.35% | max response [9] -5.37% | max response [10] -10.4% | max response [11] 1.43% | Potency [12] | Potency [13] | Potency [14] | Potency [15] | Potency [16] | Potency [20] | Potency [17] | Potency [18]

COC1CC(O[C@H]2CC[C@]3(C)C4CC[C@]5(C)[C@@H](C6=CC(=O)OC6)[C@@H](OC(C)=O)C[C@]5(O)C4CC[C@@H]3C2)OC(C)C1O (stereo partly drawn)
inactive: Potency [2] | Potency [3] | Potency [5] | outcome [6] | Potency [7] | max response [11] -14.3%
active: Potency [1] 563 nM | Potency [4] 224 nM | Potency [8] 317 nM | Potency [9] 502 nM | Potency [10] 796 nM | Potency [12] 891 nM | Potency [14] 891 nM | Potency [15] 1000 nM | Potency [16] 3160 nM | Potency [20] 891 nM | Potency [17] 708 nM | Potency [18] 251 nM

CN(C)c1cc2c(cc1Sc1nc3c(N)nccc3n1CCNCC(C)(C)C)OCO2
active: Potency [1] 517 nM | Potency [4] 459 nM and 662 nM | Potency [8] 1840 nM | Potency [9] 580 nM | Potency [10] 461 nM | Potency [11] 1030 nM | Potency [15] 1260 nM | Potency [20] 1410 nM | Potency [17] 1410 nM
inactive: Potency [3] | Potency [5] | outcome [6] | Potency [7] | Potency [18]

CO[C@H]1C[C@H](O[C@H]2CC[C@@]3(C)C(=CCC4C3CC[C@]3(C)[C@@H](C5=CC(=O)OC5)CC[C@]43O)C2)O[C@@H](C)[C@@H]1O[C@@H]1O[C@H](CO[C@@H]2O[C@H](CO)[C@@H](O)[C@H](O)[C@H]2O)[C@@H](O)[C@H](O)[C@H]1O (stereo partly drawn)
inactive: activity change, negative = cytotoxicity [1] 3.8% [at 9.29 µM] | Potency [2] | Potency [3] | Potency [5] | activity change, negative = inhibition [6] 0.797% [at 11.6 µM] | activity, negative = inhibition [7] 3.27% [at 11.6 µM] | redox activity (% of DA3003) [19] 8.54% [at 11.5 µM] | max response [8] -12.8% | max response [9] -7.06% | max response [10] -7.84% | max response [11] -5.72% | activity change, negative = cytotoxicity [12] 5.08% [at 11.6 µM] | activity change, negative = cytotoxicity [13] 22.6% [at 11.6 µM] | activity change, negative = cytotoxicity [14] -0.369% [at 11.6 µM] | activity change, negative = cytotoxicity [15] -20.2% [at 11.6 µM] | activity change, negative = cytotoxicity [16] 5.84% [at 11.6 µM] | activity change, negative = cytotoxicity [20] 10.4% [at 11.6 µM] | activity change, negative = cytotoxicity [17] -1.43% [at 11.6 µM] | activity change, negative = cytotoxicity [18] -28.4% [at 11.6 µM]
